Test [1] can be described thus: A CellTox Green Cytotoxicity Assay to monitor cytotoxicity in HepG2 cells - 0 hour (AID 1224882). Also: nearly all actives have a fitted effect of over 35% in size. Put shortly: (§1)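 Cells and non-lytic dye reagent are dispensed together (600 HepG2 cells/well) and incubated 5 h before DMSO compound transfer. Kinetic fluorescence is then recorded in the same wells during 40 h at 37 C.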
A short description of test [2]: A CellTox Green Cytotoxicity Assay to monitor cytotoxicity in HepG2 cells - 32 hour (AID 1224883). Also: nearly all actives have a fitted effect of over 50% in size. In short, it runs like this: as §1
Test [3] in a line: A CellTox Green Cytotoxicity Assay to monitor cytotoxicity in HEK293 cells - 8 hour (AID 1224884). Also: nearly all actives have a fitted effect of over 35% in size. Put shortly: (§2)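 Cells (HEK293, 600/well) and dye reagent are dispensed together. After 5 h at 37 C, 23 nL compound is pinned in. Plates stay at 37 C for 40 h with fluorescence read at 0h, 8h, 16h, 24h, 32h and 40h.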
The nature of test [4]: qHTS RealTime-Glo MT Cell Viability Assay in HepG2 cells - 16 hour (AID 1224885). Also: nearly all actives have a fitted effect of over 50% in size. Put shortly: (§3)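 Viability was tracked continuously by NanoLuc luminescence from prosubstrate reduced by living HepG2 cells, at successive time points over 40 h of compound exposure. Cells with reagent were preincubated 5 h at 37 °C before compound addition.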
Test [5] in a line: qHTS RealTime-Glo MT Cell Viability Assay in HEK293 cells - 24 hour (AID 1224886). Also: top concentration of the series differs between compounds; nearly all actives have a fitted effect of over 50% in size. Put shortly:
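Viability tracked continuously by luminescence as live cells reduce a prosubstrate for NanoLuc; HEK293 cells preincubated 5 h, compound-treated at 37 C, and read at 0, 8, 16, 24, 32 and 40 h.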
(qHTS replaces the single test concentration by a dilution series.)

Test [6] can be described thus: qHTS RealTime-Glo MT Cell Viability Assay in HEK293 cells - 8 hour (AID 1224887). Also: top concentration of the series differs between compounds; nearly all actives have a fitted effect of over 50% in size. In short, it runs like this: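 Real-time viability in HEK293: signal arises when living cells convert a prosubstrate for NanoLuc in the medium, so luminescence tracks viable cell number. Compound (23 nL, DMSO) added 5 h post-seeding; kinetic reads at 0–40 h, 37 C.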
Test [7] in a line: A CellTox Green Cytotoxicity Assay to monitor cytotoxicity in HEK293 cells - 16 hour (AID 1224888). Also: nearly all actives have a fitted effect of over 35% in size. In short, it runs like this:
as §2

A short description of test [8]: qHTS RealTime-Glo MT Cell Viability Assay in HepG2 cells - 0 hour (AID 1224889). Also: nearly all actives have a fitted effect of over 50% in size. In short, it runs like this: as §3
A short description of test [9]: A CellTox Green Cytotoxicity Assay to monitor cytotoxicity in HepG2 cells - 8 hour (AID 1224890). Also: nearly all actives have a fitted effect of over 45% in size. In short, it runs like this: as §1
A short description of test [10]: qHTS assay to identify small molecule antagonists of the estrogen receptor alpha (ER-alpha) signaling pathway using the BG1 cell line in the presence of 0.1 nM 17-beta-estradiol - cell viability counter screen (AID 1259241). Also: nearly all actives have a fitted effect of over 40% in size. Put shortly: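 Following 5 days in phenol red-free medium with charcoal-stripped serum, VM7Luc4E2 cells received test compounds alongside 0.1 nM 17beta-estradiol (final) at 37C for 22 hr. Live cells were then quantified via protease-substrate fluorescence.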

A short description of test [11]: qHTS assay to identify small molecule antagonists of the androgen receptor (AR) signaling pathway using the MDA cell line in the presence of 0.5 nM R1881 - cell viability counter screen (AID 1259242). Also: nearly all actives have a fitted effect of over 45% in size. Put shortly: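 Steps: plate MDA-kb2 cells, rest 5 hr at 37C without CO2; pin in compounds in DMSO; add R1881 to 0.5 nM final; incubate 16 hr; add CellTiter-Fluor, 30 min; read fluorescence.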

The target in test [12] is Estrogen receptor (Homo sapiens) (UniProt P03372). The test can be described thus: qHTS assay to identify small molecule antagonists of the estrogen receptor alpha (ER-alpha) signaling pathway using the BG1 cell line in the presence of 0.1 nM 17-beta-estradiol (AID 1259244). Also: nearly all actives have a fitted effect of over 50% in size. Put shortly:
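Antagonist mode: compounds in DMSO are pinned onto VM7Luc4E2 reporter cells, 0.1 nM final 17beta-estradiol is added, and after 22 h at 37C luciferase luminescence is measured with ONE-Glo.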

Test [13] is described as follows: qHTS assay to identify small molecule HDAC inhibitors (AID 1259364).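 Also: wild-type HCT-116 cells with endogenous class I/II HDAC activity; top concentration of the series differs between compounds; nearly all actives have a fitted effect of over 45% in size.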 In short, it runs like this: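 Cells (HCT-116, wild type) are seeded at 1,500 per well, incubated overnight, treated with compound in DMSO for 2 hr, then developed with HDAC-Glo I/II reagent for 30 min at room temperature.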
Test [14] in a line: qHTS assay to identify small molecule HDAC inhibitors - cell viability counter screen (AID 1259365). In short, it runs like this:
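HCT-116 wild-type, overnight attachment; 2hr drug exposure, 37C; CellTiter-Glo luminescent ATP readout after 30min RT.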

A short description of test [15]: qHTS assay to identify small molecule agonists of the sonic hedgehog signaling (Shh) pathway - cell viability counter screen (AID 1259366). Also: nearly all actives have a fitted effect of over 50% in size. In short, it runs like this:
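Compounds in DMSO were pin-transferred onto 3T3 Gli1-Luc cells that had settled 4hr; plates then stood 24hr at 37C and 5% CO2. One hour before the end, CellTiter-Fluor was added and fluorescence recorded.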

Test [16] in a line: qHTS assay to identify small molecule agonists of the sonic hedgehog signaling (Shh) pathway (AID 1259368; calls by dose curve;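 also: NIH/3T3-derived 3T3Gli1-Luc cells carrying a stable Gli1-driven firefly luciferase reporter; series mostly up to about 92 µM; nearly all actives have a fitted effect of over 15% in size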). Put shortly: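 Cells of a mouse NIH/3T3 clone stably expressing luciferase under the Gli1 transcriptional response element are exposed to test chemicals for 24 hr at 37 C. Pathway activation is detected as a rise in luminescence.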
Test [17] in a line: qHTS assay to identify small molecule antagonists of the sonic hedgehog signaling (Shh) pathway (AID 1259369; calls by dose curve; also: nearly all actives have a fitted effect of over 45% in size; also: potency is read from the fitted curve at half-maximal effect). Put shortly: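 Cells are plated and held 4hr at 37 C, compounds (DMSO) are pinned in, conditioned medium is added to stimulate the pathway, and after 24hr luciferase reagent is added for 30min before luminescence is read.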
A short description of test [18]: qHTS assay to identify small molecule antagonists of the sonic hedgehog signaling (Shh) pathway - cell viability counter screen (AID 1259367). Also: nearly all actives have a fitted effect of over 55% in size. In short, it runs like this:
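Viability was read by CellTiter-Fluor fluorescence in the same wells, reagent added 23 hr into compound treatment and incubated 1 hr at 37C. The 3T3 Gli1-Luc reporter cells (2,000/well) received conditioned medium after compound and ran 24 hr.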

Test [19] in a line: qHTS assay to identify small molecule phospholipidosis (PLD) inducers (AID 1259344; active = well fitted curve in the direction sought with a large enough effect; an effect the other way counts as inactive or inconclusive). In short, it runs like this: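 Phospholipid accumulation was scored by imaging: fixed, Hoechst-counterstained HepG2 cells stained with LipidTOX Red after 24 h compound exposure at 37 C. Read-outs were pit count and pit intensity per well or per cell, with amiodarone and DMSO controls.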
Test [20] addresses Androgen receptor (Homo sapiens) (UniProt P10275). Kind of test: qHTS assay to identify small molecule antagonists of the androgen receptor (AR) signaling pathway using the MDA cell line in the presence of 0.5 nM R1881 (AID 1259243). Also: nearly all actives have a fitted effect of over 50% in size. In short, it runs like this: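 Stably transfected MDA-kb2 cells express luciferase from an MMTV promoter bearing both AR and GR response elements. Compounds plus 0.5 nM R1881 (final) were incubated 16 hr at 37C without CO2, then luminescence measured.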

Unmarked numbers belong to inactive results. Results filed as inconclusive are left out. Calls of active or inactive are those of the source. Unless noted, calls follow the shape of the dose curve; as a rule, active = well fitted curve in the direction sought with a large enough effect in the repeat runs; inconclusive = weak or mixed curves; inactive = no such curve, though single readings can be large; an effect the other way counts as inactive or inconclusive.

Sequence of Estrogen receptor (Homo sapiens) (P03372 whole entry, looked up): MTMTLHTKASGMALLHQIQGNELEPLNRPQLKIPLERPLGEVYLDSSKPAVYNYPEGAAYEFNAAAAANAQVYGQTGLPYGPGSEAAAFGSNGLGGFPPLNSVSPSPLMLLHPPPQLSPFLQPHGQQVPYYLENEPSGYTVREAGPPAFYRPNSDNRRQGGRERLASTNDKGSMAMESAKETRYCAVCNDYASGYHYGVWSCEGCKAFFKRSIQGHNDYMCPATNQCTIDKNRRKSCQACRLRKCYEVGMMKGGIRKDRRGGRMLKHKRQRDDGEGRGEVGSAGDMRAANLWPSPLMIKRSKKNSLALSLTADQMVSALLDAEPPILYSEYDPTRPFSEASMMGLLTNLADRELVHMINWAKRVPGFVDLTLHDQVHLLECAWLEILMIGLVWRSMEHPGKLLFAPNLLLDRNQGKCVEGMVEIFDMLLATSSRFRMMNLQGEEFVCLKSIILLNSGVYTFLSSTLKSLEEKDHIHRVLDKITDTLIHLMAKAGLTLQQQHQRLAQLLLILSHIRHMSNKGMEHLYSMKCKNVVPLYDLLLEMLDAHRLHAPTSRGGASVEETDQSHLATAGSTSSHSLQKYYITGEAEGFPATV
Sequence of Androgen receptor (Homo sapiens) (P10275 whole entry, looked up): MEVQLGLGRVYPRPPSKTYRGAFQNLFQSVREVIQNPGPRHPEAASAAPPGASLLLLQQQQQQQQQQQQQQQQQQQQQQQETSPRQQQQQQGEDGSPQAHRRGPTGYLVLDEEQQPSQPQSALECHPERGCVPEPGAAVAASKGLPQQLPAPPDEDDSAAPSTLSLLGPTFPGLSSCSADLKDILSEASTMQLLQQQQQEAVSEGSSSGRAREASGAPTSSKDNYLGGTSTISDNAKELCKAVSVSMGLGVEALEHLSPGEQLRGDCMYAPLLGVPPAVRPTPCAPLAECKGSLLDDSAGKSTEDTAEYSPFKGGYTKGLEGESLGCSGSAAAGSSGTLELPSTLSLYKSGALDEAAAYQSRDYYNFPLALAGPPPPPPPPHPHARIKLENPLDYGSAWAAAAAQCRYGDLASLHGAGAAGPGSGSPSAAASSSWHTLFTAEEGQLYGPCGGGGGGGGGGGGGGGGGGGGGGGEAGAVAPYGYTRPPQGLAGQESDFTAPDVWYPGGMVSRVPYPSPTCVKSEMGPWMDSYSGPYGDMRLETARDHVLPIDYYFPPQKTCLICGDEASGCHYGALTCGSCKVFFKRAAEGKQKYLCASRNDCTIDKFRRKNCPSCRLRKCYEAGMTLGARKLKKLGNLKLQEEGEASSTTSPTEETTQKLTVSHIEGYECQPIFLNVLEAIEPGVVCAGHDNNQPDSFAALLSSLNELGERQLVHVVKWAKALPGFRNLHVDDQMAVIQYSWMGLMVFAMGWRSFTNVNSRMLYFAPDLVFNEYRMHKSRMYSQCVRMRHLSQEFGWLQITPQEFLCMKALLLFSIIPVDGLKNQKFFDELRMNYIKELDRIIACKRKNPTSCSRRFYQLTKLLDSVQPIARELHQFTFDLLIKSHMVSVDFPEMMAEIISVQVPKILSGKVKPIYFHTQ

In the case of `CCCCCCCCCCCCC(=O)O`, the Potency entry in test [1], in [2], in [3], in test [4], in test [5] and in test [6] was “inactive” throughout. The Potency result in [7], in test [8], in test [9], in test [10], in [11] and in [12] was “inactive” throughout. Moreover, the Potency result in test [13] and in [15] was “inactive” each time. Moreover, the compound was classed as inactive in test [14] and in test [16]. Moreover, the Potency in test [17] was 2.74 µM (active).
Turning to `CCOC(=O)CC(C)C`, the Potency result in test [1], in [2], in test [3], in test [4], in test [5] and in [6] was “inactive” each time. Also, the Potency result in test [7], in test [8], in test [9], in test [10], in [11] and in test [12] was “inactive” each time. Further, the Potency result in test [13], in [18] and in test [17] was “inactive” each time. Moreover, the compound was called inactive in test [14] and in [16].
Turning to `CCCc1ccccc1`, the Potency result in [1], in test [2], in test [3], in test [4], in test [5] and in [6] was “inactive” in each case. Further, the Potency entry in test [7], in test [8], in test [9], in [10], in test [11] and in test [12] was “inactive” each time. Besides, the Potency entry in test [13], in [15], in test [18] and in [17] was “inactive” throughout. The compound was classed as inactive in [14] and in [16].
Consider `N=C(N=C(N)N)N1CCOCC1`, for which the Potency result in test [1], in [2], in test [3], in test [4], in test [5] and in test [6] was “inactive” throughout. Moreover, the Potency entry in test [7], in test [8], in [9], in test [10], in test [11] and in test [12] was “inactive” throughout. Besides, the Potency result in [19], in test [13], in [15], in [18] and in test [17] was “inactive” in each case. Moreover, the call in test [14] and in test [16] was inactive.
For the compound `CCN(CC)CCOC(=O)C1(c2ccccc2)CCCC1`, the Potency entry in test [1], in test [2], in [3], in test [4], in test [5] and in [6] was “inactive” in each case. For the same compound, the Potency entry in test [7], in [8], in test [9], in test [10], in test [11] and in test [20] was “inactive” in each case. For the same compound, the Potency entry in test [12], in test [19], in test [13], in test [15], in test [18] and in [17] was “inactive” throughout. The compound was classed as inactive in test [14] and in [16].
As to `OC(CCN1CCCCC1)(c1ccccc1)C1CCCCC1` (stereo not drawn), the Potency result in test [1], in test [2], in test [3], in test [4], in [6] and in test [7] was “inactive” each time. Moreover, the Potency entry in [8], in test [9], in test [10], in [11], in [12] and in [19] was “inactive” in each case. The Potency entry in test [13] and in [18] was “inactive” each time. Moreover, the compound was called inactive in [14] and in [16]. In test [17], the Potency is 8.41 µM (active).

The values are drawn from PubChem BioAssay (Tox21).
